Laboratory results taken from PubChem BioAssay AID372 (MTDP, 2006).
In all, about 100,000 compounds went through this assay and about 770 (0.77%) were called active. Rule as the data show it: active = inhibition above about 50%; inactive = the rest. This excerpt belongs to a sample that is enriched for actives.

molecular target: Gag-Pol polyprotein (Human immunodeficiency virus type 1 group M subtype B (isolate HXB2)) (UniProt P04585); experiment: RNase H inhibition, HIV 1 Gag Pol polyprotein, FRET biochemical assay, screening (AID 372); conditions: HIV-1 RT RNase H, FRET RNA/DNA substrate fluorescence; at 10 µM; stronger effect = higher value

Row | SMILES | inhibition
1 | CCCCCN1C(=O)/C(=C2\SC(=S)N(c3ccc(Br)cc3)C2=O)c2ccccc21 | 16% (inactive)
2 | O=C(NN1CCOCC1)c1ccc(Br)cc1 | 2% (inactive)
3 | CS(=O)(=O)N(CC(=O)NCCSCc1ccccc1Cl)c1ccc(Br)cc1 | 50% (active)
4 | O=[N+]([O-])c1ccc2nc3c([nH]c4ccccc43)c(N3CCOCC3)c2c1 | 6% (inactive)
5 | CC(=O)c1cccc(NC(=S)NC(=O)c2ccc(C)cc2)c1 | 17% (inactive)
6 | CCOC(=O)c1ccc2[nH]c(C)c(C/C=C(/C)Cl)c(=O)c2c1 | 0% (inactive)
7 | Cc1ccc(S(=O)(=O)Nc2ccc(S(=O)(=O)N3CCOCC3)cc2)cc1[N+](=O)[O-] | 0% (inactive)
8 | O=C(Cc1ccc(Cl)cc1)Nc1ccc2oc(-c3cccc(Cl)c3)nc2c1 | 52% (active)
9 | CCNC(=O)C(=O)Nc1ccccc1C | 5% (inactive)
10 | Cc1ccc(-n2nc3ccc(NC(=O)c4ccc([N+](=O)[O-])cc4)cc3n2)cc1Cl | 53% (active)
11 | O=C(N/N=C/c1ccc(F)cc1)c1cc(-c2ccc3ccccc3c2)n[nH]1 | 17% (inactive)
12 | CCN1C(=O)/C(=C\c2ccc(O)cc2O)SC1=S | 70% (active)
13 | COc1ccc(/C=C2/SC(=S)NC2=O)cc1I | 39% (inactive)
14 | N#C/C(=C\c1ccccc1)C(=O)Nc1ccccc1Br | 9% (inactive)
15 | Cc1ccc(OCC(=O)Nc2cccc(-c3nc4cc(Cl)ccc4o3)c2C)c(C)c1 | 27% (inactive)
16 | Cc1ccc(SCCNC(=O)CN(c2ccccc2F)S(=O)(=O)c2ccccc2)cc1 | 10% (inactive)
17 | O=C(N/N=C/c1ccc([N+](=O)[O-])cc1)c1cc(-c2ccc3ccccc3c2)n[nH]1 | 50% (active)
18 | O=S(=O)(Nc1ccc(Nc2ccccc2)cc1)c1ccc2ccccc2c1 | 0% (inactive)
19 | O=c1/c(=C/c2cc([N+](=O)[O-])ccc2OCCCOc2ccccc2)sc2nc3ccccc3n12 | 4% (inactive)
20 | O=C1C=C/C(=N\S(=O)(=O)c2ccccc2)C=C1Cl | 19% (inactive)
21 | COc1cc(/C=C2\SC(=Nc3ccc(C)c(Cl)c3)NC2=O)cc(OC)c1OC | 21% (inactive)
22 | S=C(Nc1ccc2nccnc2c1)Nc1cccc2ccccc12 | 27% (inactive)
23 | Cc1ccc(Cl)cc1NC(=O)c1ccc(CN(c2ccccc2)S(C)(=O)=O)cc1 | 10% (inactive)

Row | SMILES | inhibition
24 | Cc1ccc(-c2nc3ccccc3s2)cc1NC(=O)COc1ccc(Cl)cc1 | 69% (active)
25 | O=C(NC(=S)Nc1cc([N+](=O)[O-])ccc1Cl)c1cccc2ccccc12 | 51% (active)
26 | CN1C[N+]([O-])=C(c2ccccc2)C1(C)C | 3% (inactive)
27 | Cc1cc(C)cc(N2C(=O)NC(=O)/C(=C\c3c(C)n(C)c4ccccc34)C2=O)c1 | 12% (inactive)
28 | O=c1c(-c2ccccc2Cl)coc2cc(O)ccc12 | 19% (inactive)
29 | CCc1cc(CC)c(Cc2c(CC)cc(CC)c(/C=N/NC(N)=O)c2CC)c(CC)c1/C=N/NC(N)=O | 50% (active)
30 | CCOC(=O)c1sc(NC(=O)C2CC3CCC2C3)c(C(=O)OCC)c1C (centres undefined) | 10% (inactive)
31 | CCOc1ccc(C(=O)Nc2cccc(NC(=O)c3ccccc3)c2)cc1[N+](=O)[O-] | 0% (inactive)
32 | Cc1cccc(N2C(=O)NC(=O)/C(=C/c3cccn3-c3ccc([N+](=O)[O-])cc3)C2=O)c1 | 54% (active)
33 | COc1ccc(-c2cc(-c3ccccc3)nc(-c3ccc(C)o3)c2)cc1 | 16% (inactive)
34 | COc1ccc(OC)c(CNCc2ccc3c(c2)OCO3)c1 | 6% (inactive)
35 | CC(C)(C)C1CCC(C(=O)N/N=C/c2ccc(Cl)s2)CC1 (centres undefined) | 5% (inactive)
36 | O=C(O)c1ccc(/C=N/Nc2ccc([N+](=O)[O-])cc2)cc1 | 10% (inactive)
37 | COc1ccccc1/C=C/C(=O)c1c(-c2ccccc2)c2cc(Br)ccc2[nH]c1=O | 57% (active)
38 | CCOc1cc(/C=C2\C(=O)NC(=O)N(c3ccc(Cl)cc3)C2=O)cc(Cl)c1OCC | 0% (inactive)
39 | O=C(/C=C/c1ccccc1)Nc1nc2ccc(Br)cc2s1 | 48% (inactive)
40 | Oc1ccc(C=Nc2ccc(N=Cc3ccc(O)cc3)cc2)cc1 | 15% (inactive)
41 | CCOc1cc(/C=C(/C#N)C(=O)Nc2ccc(O)cc2)ccc1OC | 8% (inactive)
42 | COc1ccc(C(=O)NC(=S)Nc2ccc3oc(-c4ccccc4)nc3c2)cc1Br | 47% (inactive)
43 | CCOC(=O)C1=C(C)N=c2s/c(=C\c3ccc(-c4ccc(Cl)cc4)o3)c(=O)n2C1c1cc(OC)ccc1OC (centres undefined) | 7% (inactive)
44 | Cc1ccc(C(=O)NC(=S)Nc2ccc(-c3nc4ccccc4s3)cc2)cc1C | 35% (inactive)
45 | CCC1CCc2c(sc(NC(=O)c3ccc(Br)o3)c2C(=O)OC)C1 (centres undefined) | 13% (inactive)
46 | N#C/C(=C\c1ccc(Sc2ccccc2)o1)c1ccccc1 | 52% (active)

Row | SMILES | inhibition
47 | Cc1n[nH]c(C)c1Sc1ccc(Cl)cc1 | 17% (inactive)
48 | Cc1ccc2oc(-c3ccc(NC(=O)c4ccc(C)c([N+](=O)[O-])c4)cc3)nc2c1 | 0% (inactive)
49 | COc1ccc(/C=N/Nc2ccc([N+](=O)[O-])cc2)cc1Br | 7% (inactive)
50 | O=C(O)COc1ccc(N2C(=O)CCC2=O)cc1 | 12% (inactive)
51 | CCCOc1ccc2ccccc2c1C=C1C(=O)NC(=S)NC1=O | 23% (inactive)
52 | COc1ccc(-c2noc(-c3cccc(I)c3)n2)cc1 | 22% (inactive)
53 | COc1ccc(C(=O)Nc2ccc(NC(=O)c3ccc(OC)cc3)cc2)cc1 | 16% (inactive)
54 | COc1ccc(C2C3=C(CC(C)(C)CC3=O)Nc3ccccc3N2C(=O)CC(C)C)cc1 (centres undefined) | 3% (inactive)
55 | Cc1ccc(C(=O)NC(=S)Nc2cc(Cl)c(Cl)cc2Cl)cc1 | 40% (inactive)
56 | CC(=O)Nc1ccccc1NC(=O)c1cccc(F)c1 | 0% (inactive)
57 | COCCOC(=O)c1ccc(NC(=O)C(C)Oc2ccc(Cl)cc2C)cc1 (centres undefined) | 11% (inactive)
58 | COc1ccc2c(c1OC)C(=O)OC2Nc1cccc([N+](=O)[O-])c1 (centres undefined) | 1% (inactive)
59 | COc1ccc(N2C(=O)c3cccc4c([N+](=O)[O-])ccc(c34)C2=O)cc1 | 16% (inactive)
60 | COc1ccc(Br)cc1/C=C1\SC(N2CCOCC2)=NC1=O | 52% (active)
61 | Cc1ccc2nc(-c3ccc(NC(=S)NC(=O)c4ccc(F)cc4)cc3)oc2c1 | 45% (inactive)
62 | O=C(/C=C/c1ccco1)Nc1ccc2nn(-c3ccc(Cl)cc3)nc2c1 | 50% (active)
63 | O=C(Nc1ccc(NC(=O)c2ccc(Cl)cc2Cl)c(Cl)c1)c1ccccc1 | 3% (inactive)
64 | Fc1cccc(-c2n[nH]c(=S)n2-c2ccccc2)c1 | 5% (inactive)
65 | O=[N+]([O-])c1ccc2c(c1)C(C#Cc1ccccc1)C1CCCCC1(N1CCOCC1)O2 (centres undefined) | 57% (active)
66 | O=c1c(O)c(-c2ccc(O)c(O)c2)oc2cc(O)cc(O)c12 | 73% (active)
67 | Cc1ccc(/C=C2/SC(=S)N(CCCC(=O)Nc3cc(Cl)ccc3O)C2=O)cc1 | 16% (inactive)
68 | COc1cc(-c2nc3sc4c(c3c(=O)[nH]2)CCCC4)ccc1OCC(=O)O | 5% (inactive)
69 | Cc1cc2nn(-c3ccccc3)nc2cc1NC(=O)c1ccc([N+](=O)[O-])cc1Cl | 22% (inactive)

Row | SMILES | inhibition
70 | Clc1cccc(Cl)c1OCCN1CCCC1 | 56% (active)
71 | COc1ccc(-c2nnc(N)s2)cc1 | 7% (inactive)
72 | O=C(N/N=C/c1ccc(Cl)cc1Cl)c1cc(O)cc(O)c1 | 6% (inactive)
73 | NC(=S)N=Nc1c(O)[nH]c2ccc(F)cc12 | 9% (inactive)
74 | Cc1ccc2cc(C3=C/C(=C\c4c(Cl)cccc4Cl)C(=O)O3)ccc2c1 | 6% (inactive)
75 | COC(=O)c1ccccc1NC(=O)COc1ccc2ccccc2c1 | 38% (inactive)
76 | O=C(CCSc1nc2ccccc2s1)Nc1ccccc1C(F)(F)F | 13% (inactive)
77 | Cc1ccc2nc(-c3ccc(NC(=S)NC(=O)c4ccc([N+](=O)[O-])cc4)cc3)oc2c1 | 50% (active)
78 | O=C(Nc1ccc2oc(-c3cc(Br)ccc3Cl)nc2c1)c1ccc([N+](=O)[O-])o1 | 20% (inactive)
79 | CCOc1ccc(C(=O)NCc2ccco2)cc1Cl | 6% (inactive)
80 | CCOC(=O)C1=C(C)N=c2s/c(=C\c3ccc(Br)o3)c(=O)n2C1c1ccc(OC)cc1OC (centres undefined) | 23% (inactive)
81 | Cc1cc(/C=C2/SC(=S)NC2=O)c(C)n1-c1ccccc1 | 19% (inactive)
82 | O=C(O)c1ccc(-c2ccc(/C=N/N3C(=O)C4C5C=CC(CC5)C4C3=O)o2)cc1 (centres undefined) | 2% (inactive)
83 | Cc1ccn2c(-c3csc(Nc4ccc(O)cc4)n3)c(C)nc2c1 | 8% (inactive)
84 | COc1ccc(C)cc1NC(=O)C(=O)NCc1ccccc1 | 59% (active)
85 | Cc1ccc(C(=O)NCc2ccco2)cc1 | 0% (inactive)
86 | N#C/C(=C/c1ccc(Cl)cc1)C(=O)Nc1ccc(O)cc1 | 60% (active)
87 | Cc1nc(-c2ccccc2)sc1C(=O)Nc1ccc(Br)cc1 | 15% (inactive)
88 | CC1CCN(C(=O)CN2C(=O)c3cccc4cccc(c34)C2=O)CC1 | 7% (inactive)
89 | CC1=C(C(=O)OCCc2ccccc2)C(c2ccccc2Br)C2=C(CC(c3ccccc3)CC2=O)N1 (centres undefined) | 26% (inactive)
